# Screening results from PubChem BioAssay.
# This is a sample that favours compounds with a hit; in the whole collection about 19% have one here.
# HT1080 IDH1KD tx = qHTS for induction of synthetic lethality in tumor cells producing 2HG: qHTS for the HT-1080-IDH1KD cell line | HT-1080 IDH1 knockdown viability, ATP luminescence, 48 h | Potency, µM (highest dose often 46.1 µM), for inactives: at the highest dose activity, negative = toxicity, most hits filed as cytotoxic | 360,000 compounds, 2% hits;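 also: potency is read from the fitted curve at half-maximal effect; 0% = DMSO wells and -100% = cell-free medium wells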
#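 In this qHTS, HT-1080 cells depleted of IDH1 are exposed for 48 h at 37 °C to compound titrations. Toxicity is scored from CellTiter-Glo luminescence, with DMSO as full viability and medium alone as none.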
# TDP1 cell noCPT = qHTS for Inhibitors of human tyrosyl-DNA phosphodiesterase 1 (TDP1): qHTS in cells in absence of CPT; 420,000 compounds, 15% hits; Potency, µM (highest dose often 46.2 µM), for the others: top-dose activity change, negative = growth inhibition, most hits filed as inhibitors; DT40 Tdp1-/- hTDP1 cells, no CPT, ATP luminescence, 48 h; also: potency is read from the fitted curve at half-maximal effect; nearly all actives have a fitted effect of over 55% in size
#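 Growth of hTDP1-complemented DT40 Tdp1-knockout cells is measured by ATP luminescence after at least 48 hr compound exposure at 37 °C, with DMSO substituting for the 20 nM CPT used in the parallel screen.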
# TDP1 cell CPT = qHTS for Inhibitors of human tyrosyl-DNA phosphodiesterase 1 (TDP1): qHTS in cells in presence of CPT; chicken DT40 Tdp1-/-;hTDP1 cells + 20 nM CPT, ATP luminescence, 48 h; 420,000 compounds, 12% hits; Potency, µM (doses to about 46.2 µM), without a hit: at the top dose activity change, negative = growth inhibition, actives largely listed as inhibitors; also: potency is read from the fitted curve at half-maximal effect; nearly all actives have a fitted effect of over 55% in size
#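 Cell growth measured by CellTiter-Glo luminescence after a minimum 48 h, 37 C compound exposure with 20 nM CPT in Tdp1-knockout DT40 cells stably expressing hTDP1, seeded 400/well; qHTS titration format.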
# HT1080-NT tox = qHTS for induction of synthetic lethality in tumor cells producing 2HG: qHTS for the HT-1080-NT fibrosarcoma cell line; 360,000 compounds, 1.6% hits; Potency, µM (highest dose often 46.1 µM), for the others: top-dose activity, negative = less viability, actives largely listed as cytotoxic; HT-1080-NT fibrosarcoma viability, CellTiter-Glo ATP luminescence, 48 h;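 also: NT is the 2HG producing partner of a matched IDH1 knockdown line; potency is read from the fitted curve at half-maximal effect; 0% = DMSO-treated cells and -100% = media-only wells without cells; nearly all actives have a fitted effect of over 55% in size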
#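 Viability of the 2HG-overproducing fibrosarcoma line after 48 hours of compound exposure at 37 degrees C was determined by luminescence with CellTiter-Glo, and concentration-effect curves were then fitted and categorized.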
# IL1B secr inh = qHTS for Inhibitors of Inflammasome Signaling: IL-1-beta AlphaLISA Primary Screen. THP-1 LPS/ATP IL-1B secretion, AlphaLISA, 16 h; hits give low values. AID 743279, 2014. 360,000 compounds, 4.7% hits. activity change, % at 57.5 µM; in the data active = activity change below about -50%; inconclusive = mostly about -30% to -49%
#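 THP-1 cells pretreated 1 hr with compounds (up to 57.5 uM final), then stimulated with LPS (250 ng/mL final) plus ATP (1.25 mM final); secreted IL-1B measured by AlphaLISA after 16 hr, decreased signal indicating inhibition.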
# Numbers without * were called inactive; ? = inconclusive; · = no result shown; [ ] = another dose, or the depositor's remark. Unless noted, calls follow the shape of the dose curve; as a rule, active = well fitted curve in the direction sought with a large enough effect; inconclusive = small, poorly fitted or top-dose-only effect, or another doubt; inactive = no such curve, though single readings can be large; an effect the other way counts as inactive or inconclusive. Unless noted, % is scaled to controls: 0 for no effect and ±100 for the full control effect.
SMILES,HT1080 IDH1KD tx,TDP1 cell noCPT,TDP1 cell CPT,HT1080-NT tox,IL1B secr inh
C/C(=N\Nc1ncc(Br)cn1)c1cccc([N+](=O)[O-])c1,17.5%,13.1%,-16.3%,23.4%,-73.1*
COc1ccc(C2(N3CCN(c4cccc(C)c4C)CC3)C(=O)c3ccccc3C2=O)cc1,·,-3.2%,-0.8%,·,·
CC1(C)C2CCC1(C)C(OC(=O)CC(=O)O)C2 (centres undefined),-8.6%,-11.8%,-9.5%,3.8%,42.4
CC(=O)/C=C/c1ccc2ccccc2n1,?,2.59µM*,5.17µM*,?,-119.7*
O=C(O)C1CC=CCC1C(=O)Nc1ccc(S(=O)(=O)N2CCCc3ccccc32)cc1 (centres undefined),5.62µM*,?,-15.8%,?,4.2
Cc1cc(Cl)ccc1OCC(=O)N1CCOc2ccc(CN3C[C@@H](C)O[C@@H](C)C3)cc2C1,·,?,-2.8%[9.04 µM],·,·
CC(C)c1c(C(=O)N2CCCCC2c2cccnc2)cnn1-c1nccc(-c2cccs2)n1 (centres undefined),·,?,-11.2%[9.04 µM],·,·
O=C(O)c1c(Cl)c(Cl)c(Cl)c(Cl)c1-c1c2cc(I)c(=O)c(I)c-2oc2c(I)c(O)c(I)cc12,·,15µM*,?,·,·
Fc1ccc(C(c2nnc(-c3ccccc3)o2)N2CCN(c3ccccc3)CC2)c(Cl)c1 (centres undefined),·,20.6µM*,?,·,·
O=C(Nc1ccc(C(F)(F)F)cc1)N1CCN(c2ccnc3cc(Cl)ccc23)CC1,29.1µM*,16.4µM*,23.1µM*,?,-65.4*
CCc1ccc(OCC2Cn3c(nc4c3c(=O)[nH]c(=O)n4C)O2)cc1 (centres undefined),-5.0%,25.9µM*,?,-1.0%,13.5
COc1cccc(-c2cc(NC=O)c3ncc(-c4ccc(C(C)=O)cc4)n3c2)c1,10.3µM*,2.31µM*,3.66µM*,18.4µM*,0.1
CN(C)c1c(Br)cc(C=O)cc1Br,·,-19.1%,6.4%,·,·
COc1ccc(CN(C(=O)Cc2coc3ccc(C)cc23)C2CCS(=O)(=O)C2)cc1 (centres undefined),·,?,-6.1%,·,·
CCN1CCN(CC(=O)Nc2sc3c(c2C#N)CCC(C)C3)CC1 (centres undefined),?,18.4µM*,?,18.4µM*,-4.1
CCOc1ccc(S(=O)(=O)N2CCN(C(=O)Cc3ccc(S(=O)(=O)N4CCOCC4)s3)CC2)cc1,0.1%,23.1µM*,?,-7.8%,-13.4
Cc1ccc2nc(C(Cl)(Cl)Cl)nc(N/N=C/c3ccc([N+](=O)[O-])cc3)c2c1,23.4%,16.4µM*,?,-0.3%,22.6
CCc1nnc(SCc2nc(-c3ccccc3F)oc2C)c2cc3sccc3n12,·,?,-24.4%,·,·
CC(CN1c2ccccc2Sc2ccccc21)N(C)C (centres undefined),0.1%,?,?,1.1%,?
CC(C)(C)c1ccc(Cn2nnc3c(=O)[nH]c(C4CCCN(C(=O)Cc5cccs5)C4)nc32)cc1 (centres undefined),?,?,23.1µM*,?,-19.1
Cc1ccc(CN(Cc2ccco2)C(=O)c2oc3ccc(C)cc3c2C)cc1,·,14.6µM*,?,·,·
CCOC(=O)N1CCC(N(C(=O)Nc2ccc(Cl)c(Cl)c2)C(C)CC)CC1 (centres undefined),-25.3%,10.3µM*,23.1µM*,?,-84.8*
Cc1cc(Nc2ccc(Br)cc2)nc(-c2ccccc2O)n1,-14.9%,-25.2%,?,2.9%,-24.2
O=S(=O)(c1ccccc1)N1CCC(Oc2ccc(-n3cnnn3)cc2)CC1,-7.2%,?,?,-12.2%,-4.7
N/C(Cc1ccc(Cl)cc1)=N\OC(=O)Cc1ccc([N+](=O)[O-])cc1,4.8%,?,?,6.2%,-103.4*
Cc1cccc2c1-c1sc(C(=O)Nc3ccccc3C(N)=O)cc1CO2,·,?,-28.4%,·,·
CC(C)Cc1ccc(S(=O)(=O)Nc2ccccn2)cc1,-9.8%,-13.5%,-9.3%,-5.6%,12.8
Cc1cc(N2CCN(c3ccccc3)CC2)nc(-c2ccccc2O)n1,-4.5%,?,?,0.2%,8.1
O=C(NCC1CCN(Cc2ccc(F)cc2)CC1)Nc1cc(F)ccc1F,1.1%,-28.5%,-3.8%,-11.1%,-29.0
